Source: PubChem BioAssay (Tox21)
Inconclusive results are not listed. Active and inactive are the calls of the source. Unless noted, calls follow the shape of the dose curve; as a rule, active = well fitted curve in the direction sought with a large enough effect in the repeat runs; inconclusive = weak or mixed curves; inactive = no such curve, though single readings can be large; an effect the other way counts as inactive or inconclusive.

Assays:
[1] = qHTS assay for small molecules that induce genotoxicity in human embryonic kidney cells expressing luciferase-tagged ATAD5 (AID 651632); also: nearly all actives have a fitted effect of over 15% in size
Outline: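 Reporter cells (HEK293T) express luciferase-tagged ATAD5, a protein that accumulates after DNA damage. Treat 16 hr at 37C/5% CO2, add Amplite, wait 30 min at RT, and read luminescence.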

[2] = qHTS assay for small molecule agonists of the p53 signaling pathway - cell viability (AID 651633; calls by dose curve;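 also: p53RE-bla HCT reporter cells with a stable beta-lactamase p53 reporter; series mostly up to about 83 µM; nearly all actives have a fitted effect of over 30% in size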)
Outline: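 p53RE-bla cells were treated with compound for 16 hours at 37 C. Cytotoxicity was then measured as CellTiter-Glo luminescence after 30 min at room temperature.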

[3] = qHTS assay for small molecules that induce genotoxicity in human embryonic kidney cells expressing luciferase-tagged ATAD5 - cell viability (AID 651634; calls by dose curve; also: nearly all actives have a fitted effect of over 25% in size)
Outline: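 Seeding of 2,000 HEK293T ATAD5-luciferase cells per well preceded pin-tool compound transfer. Plates sat 15.5 hr at 37C under 5% CO2, then fluorescence was read after 30 min with CellTiter-Fluor.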

[4] = qHTS assay for small molecule disruptors of the mitochondrial membrane potential - cell viability (AID 720634; calls by dose curve;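 also: human HepG2 liver cancer cells; series mostly up to about 83 µM; nearly all actives have a fitted effect of over 20% in size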)
Outline: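 Measuring cytotoxicity alongside mitochondrial potential, the screen quantified ATP by luminescence in HepG2 cells after 1 hr compound incubation and a 30 min room-temperature CellTiter-Glo step.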

[5] = qHTS assay to test for compound auto fluorescence at 590 nm (red) in HepG2 cells (AID 720674)
Outline: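 Fluorescence at 590 nm emission following 540 nm excitation was recorded from HepG2 wells one hour after compound transfer, with DMSO-only wells as vehicle and Rose Bengal sodium equivalency as the scale.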

[6] = qHTS assay to test for compound auto fluorescence at 535 nm (green) in HepG2 cells (AID 720675)
[7] = qHTS assay to test for compound auto fluorescence at 460 nm (blue) in HEK293 cells (AID 720678)
Outline: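 After cell attachment (4-5 hr, 37C), compounds were pinned onto HEK293 monolayers in 10% dialyzed FBS medium. The blue channel (405/460 nm) was read following overnight culture. Equivalency was calculated against triamterene.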

[8] = qHTS assay to test for compound auto fluorescence at 590 nm (red) in HEK293 cells (AID 720679)
Outline: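 Plates of HEK293 cells (10% dialyzed FBS) are treated with 23 nL compound or DMSO vehicle after a 4-5 hr attachment period, incubated overnight at 37C, and read for red fluorescence at 540/590nm.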

[9] = qHTS assay for small molecule disruptors of the mitochondrial membrane potential (AID 720635)
Outline: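 HepG2 cells exposed to compound 1 hr at 37C, then Mito-MPS dye 30 min. Ratio read of aggregate (540/590 nm) versus monomer (490/535 nm) fluorescence.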
% is scaled to controls: 0 for no effect and ±100 for the full control effect.

COc1nc(N)nc2nc[nH]c12
inactive: outcome [1] | outcome [2] | Potency [3] | outcome [4] | outcome [5] | outcome [6] | outcome [7] | outcome [8]

N[C@@H](Cc1ccc(O)cc1)C(=O)O
inactive: outcome [1] | outcome [2] | Potency [3] | outcome [4] | Potency [9] | outcome [5] | outcome [6] | outcome [7] | outcome [8]

CC(=O)OC(C)=O
inactive: outcome [1] | outcome [2] | Potency [3] | outcome [4] | outcome [5] | outcome [6] | outcome [7] | outcome [8]

CCC/C=C(\C=O)CC
inactive: outcome [1] | outcome [2] | outcome [4] | Potency [9] | outcome [5] | outcome [6] | outcome [7] | outcome [8]

CC12CCC(C1)C(C)(C)C2O (stereo not given)
inactive: outcome [1] | outcome [2] | Potency [3] | outcome [4] | Potency [9] | outcome [5] | outcome [6] | outcome [7] | outcome [8]

CO/N=C(/C(=O)N[C@@H]1C(=O)N2C(C(=O)[O-])=C(C[n+]3ccn4ncccc43)CS[C@H]12)c1nsc(N)n1
inactive: outcome [1] | outcome [2] | Potency [3] | outcome [4] | Potency [9] | outcome [5] | outcome [6] | outcome [7] | outcome [8]

N#Cc1ccccc1O
inactive: outcome [1] | outcome [2] | Potency [3] | outcome [4] | outcome [5] | outcome [6] | outcome [7] | outcome [8]

CC(C)C1OCCN1CCOC(=O)NCCCCCCNC(=O)OCCN1CCOC1C(C)C (stereo not given)
inactive: outcome [1] | outcome [2] | Potency [3] | outcome [4] | outcome [5] | outcome [6] | outcome [7] | outcome [8]

CC(C)(CO)C(O)C(=O)NCCCO (stereo not given)
inactive: outcome [1] | outcome [2] | Potency [3] | outcome [4] | Potency [9] | outcome [5] | outcome [6] | outcome [7] | outcome [8]

C=CCOC(=O)CCCCCC
inactive: outcome [1] | outcome [2] | Potency [3] | outcome [4] | outcome [5] | outcome [6] | outcome [7] | outcome [8]

CC(=O)Nc1ccc(OC(=O)c2ccccc2OC(C)=O)cc1
inactive: outcome [1] | Potency [3] | outcome [4] | outcome [5] | outcome [6] | outcome [7] | outcome [8]

O=C1CCC(=O)N1Cl
inactive: outcome [1] | outcome [2] | outcome [4] | outcome [5] | outcome [6] | outcome [7] | outcome [8]

O=C(CCCCC(=O)Nc1c(I)cc(I)c(C(=O)O)c1I)Nc1c(I)cc(I)c(C(=O)O)c1I
inactive: outcome [1] | Potency [3] | outcome [4] | Potency [9] | outcome [5] | outcome [6] | outcome [7] | outcome [8]

CCNC(=O)NCc1cccc(Cl)c1
inactive: outcome [1] | Potency [3] | outcome [4] | Potency [9] | outcome [5] | outcome [6] | outcome [7] | outcome [8]

O=Cc1ccccc1Cl
inactive: outcome [1] | Potency [3] | outcome [4] | Potency [9] | outcome [5] | outcome [6] | outcome [7] | outcome [8]

COP(=O)(O)OP(=O)(O)OC
inactive: outcome [1] | Potency [3] | outcome [4] | Potency [9] | outcome [5] | outcome [6] | outcome [7] | outcome [8]

CN(C)CCOC(=O)C(c1ccccc1)C1(O)CCCC1 (stereo not given)
inactive: outcome [1] | Potency [3] | outcome [4] | Potency [9] | outcome [5] | outcome [6] | outcome [7] | outcome [8]

O/N=C/C=N/O
inactive: outcome [2] | outcome [4] | Potency [9] | outcome [5] | outcome [6] | outcome [7] | outcome [8]

CC(C)OC(=O)CCC(=O)OC(C)C
inactive: outcome [1] | outcome [2] | outcome [4] | outcome [5] | outcome [6] | outcome [7] | outcome [8]

OC1OCCOC1O (stereo not given)
inactive: outcome [1] | outcome [4] | outcome [5] | outcome [6] | outcome [7] | outcome [8]

COC(=O)c1ccccc1C(=O)O
inactive: outcome [1] | outcome [2] | outcome [4] | Potency [9] | outcome [5] | outcome [6] | outcome [7] | outcome [8]

CC1=C(C(=O)O)N2C(=O)[C@@H](NC(=O)[C@H](N)C3=CCC=CC3)[C@H]2SC1
inactive: outcome [1] | Potency [3] | outcome [4] | Potency [9] | outcome [5] | outcome [6] | outcome [7] | outcome [8]

Cc1c(NC(=O)c2cccnc2)c(=O)n(-c2ccccc2)n1C
inactive: outcome [1] | outcome [2] | outcome [4] | Potency [9] | fluorescence, relative to Rose Bengal [5] 0.269% [at 18.6 µM] | fluorescence, % of fluorescein control [6] -0.0361% [at 18.6 µM] | fluorescence, % of triamterene [7] -0.0133% [at 18.6 µM] | fluorescence, % of fluorescent control [8] 0.237% [at 18.6 µM]

COc1ccc2c(c1)c1c3n2CCN(C)C3=NCC1
inactive: outcome [1] | Potency [3] | outcome [4] | Potency [9] | outcome [5] | outcome [6] | outcome [7] | outcome [8]

C/C=C(\C)C(=O)OCCc1ccccc1
inactive: outcome [1] | Potency [3] | outcome [4] | outcome [5] | outcome [6] | outcome [7] | outcome [8]

COC(=O)c1cc(Cl)cc(Cl)c1
inactive: outcome [1] | Potency [3] | outcome [4] | outcome [5] | outcome [6] | outcome [7] | outcome [8]

CCCC(=O)OC/C=C(\C)CCC=C(C)C
inactive: outcome [1] | outcome [2] | outcome [4] | outcome [5] | outcome [6] | outcome [7] | outcome [8]

CCC(C)OC(C)CC (stereo not given)
inactive: outcome [1] | Potency [3] | outcome [4] | Potency [9] | outcome [5] | outcome [6] | outcome [7] | outcome [8]

CN(C)CCCO[C@@H]1[C@H]2OC(C)(C)O[C@H]2O[C@@H]1C(O)CO (stereo not given in full)
inactive: outcome [1] | Potency [3] | outcome [4] | Potency [9] | outcome [5] | outcome [6] | outcome [7] | outcome [8]

CCCC(=O)Nc1ccc(OCC(O)CNC(C)C)c(C(C)=O)c1 (stereo not given)
inactive: outcome [1] | outcome [2] | outcome [4] | fluorescence, relative to Rose Bengal [5] -0.376% [at 18.6 µM] | fluorescence, % of fluorescein control [6] -0.0898% [at 18.6 µM] | fluorescence, % of triamterene [7] 0.0234% [at 18.6 µM] | fluorescence, % of fluorescent control [8] -0.0649% [at 18.6 µM]

C=C(C)C1CC=C(C)C(=O)C1 (stereo not given)
inactive: outcome [1] | Potency [3] | outcome [4] | outcome [5] | outcome [6] | outcome [7] | outcome [8]

CCC(C)C(C)=O (stereo not given)
inactive: outcome [1] | outcome [5] | outcome [6] | outcome [7] | outcome [8]

CC(C)CO
inactive: outcome [1] | outcome [2] | outcome [4] | Potency [9] | outcome [5] | outcome [6] | outcome [7] | outcome [8]

CC1CC(=O)CC(C)(C)C1 (stereo not given)
inactive: outcome [1] | outcome [2] | outcome [4] | outcome [5] | outcome [6] | outcome [7] | outcome [8]

CN(C)CCN(C)CCO
inactive: outcome [1] | outcome [4] | Potency [9] | outcome [5] | outcome [6] | outcome [7] | outcome [8]

O=C=NCC1CCCC(CN=C=O)C1 (stereo not given)
inactive: outcome [1] | outcome [4] | outcome [5] | outcome [6] | outcome [7] | outcome [8]

OCCN1CCOCC1
inactive: outcome [1] | Potency [3] | outcome [4] | outcome [5] | outcome [6] | outcome [7] | outcome [8]

CCCCCCCCCCCCCBr
inactive: outcome [1] | outcome [2] | outcome [4] | outcome [5] | outcome [6] | outcome [7] | outcome [8]

C=CCN1C[C@H](C(=O)N(CCCN(C)C)C(=O)NCC)C[C@@H]2c3cccc4[nH]cc(c34)C[C@H]21
inactive: outcome [1] | outcome [4] | outcome [5] | outcome [6] | outcome [7] | outcome [8]

CC(C)NCC(O)c1ccc2ccccc2c1 (stereo not given)
inactive: outcome [2] | Potency [3] | outcome [4] | Potency [9] | outcome [5] | outcome [6] | outcome [7] | outcome [8]

COc1c2occc2c(OC)c2c(=O)cc(C)oc12
inactive: outcome [1] | Potency [3] | outcome [4] | fluorescence, relative to Rose Bengal [5] 0.0231% [at 18.6 µM] | fluorescence, % of fluorescein control [6] -0.275% [at 18.6 µM] | fluorescence, % of triamterene [7] 0.0098% [at 18.6 µM] | fluorescence, % of fluorescent control [8] 0.0103% [at 18.6 µM]

Cc1ccc(C)c([N+](=O)[O-])c1
inactive: outcome [2] | outcome [4] | Potency [9] | outcome [5] | outcome [6] | outcome [7] | outcome [8]

C[C@H]1[C@@H](c2ccccc2)NC(=O)N1C
inactive: outcome [1] | Potency [3] | outcome [4] | outcome [5] | outcome [6] | outcome [7] | outcome [8]

O=NN(CCCl)C(=O)NC1CCCCC1
inactive: outcome [1] | outcome [4] | Potency [9] | outcome [5] | outcome [6] | outcome [7] | outcome [8]
